Results published in PubChem BioAssay (NCI).
About 79,000 compounds went through this panel and 15% of them were active in at least one assay; those are over-represented in the sample as a whole. A number with no mark means an inactive call. Active and inactive are the calls of the source. Cut-off read from the data, not from the text of the source: active = growth inhibition above about 70%; inactive = the rest.

How the values were obtained:
[1] = NCI Yeast Anticancer Drug Screen. Data for the rad50 strain (AID 155);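 note: 0% = growth of vehicle-only cultures of the same strain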; settings: S. cerevisiae rad50 strain growth inhibition, hits give high values
Outline: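 Growth of the mutant yeast was measured after compound exposure and referenced to vehicle-treated cultures.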

[2] = NCI Yeast Anticancer Drug Screen. Data for the mec2-1 strain (AID 157); settings: S. cerevisiae mec2-1 strain, hits give high values
Outline: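 Growth inhibition is read against vehicle-treated controls after compound exposure of the mec2-1 yeast strain, which is defective in DNA damage repair or cell cycle control.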

[3] = NCI Yeast Anticancer Drug Screen. Data for the sgs1 mgt1 strain (AID 161);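 note: 0% = growth of cultures given vehicle only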; settings: S. cerevisiae sgs1 mgt1 strain, hits give high values
Outline: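 Growth of a repair-deficient yeast mutant was monitored after compound treatment and expressed as inhibition relative to vehicle-treated cultures.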

[4] = NCI Yeast Anticancer Drug Screen. Data for the cln2 rad14 strain (AID 165);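 note: 0% = growth equal to vehicle treated cultures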; settings: S. cerevisiae cln2 rad14 strain, hits give high values
Outline: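 Growth inhibition, relative to vehicle-treated controls, is the read-out. The test organism is a yeast strain with defined genetic alterations, cln2 rad14.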

[5] = NCI Yeast Anticancer Drug Screen. Data for the bub3 strain (AID 167); settings: S. cerevisiae bub3 mutant strain, hits give high values
Outline: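 Whole-cell yeast assay. The mutant strain was incubated with compounds, and growth inhibition was determined by comparison with vehicle-treated cells.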

[6] = NCI Yeast Anticancer Drug Screen. Data for the mlh1 rad18 strain (AID 175); settings: S. cerevisiae mlh1 rad18 strain growth inhibition, hits give high values
Outline: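 Cells of a genetically altered yeast strain, deficient in DNA damage repair, were treated with compound. Their growth was then compared with that of vehicle-treated cultures to give inhibition.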

[7] = at 5.0 µM (retest, dose inferred, filed as 0.5)
[8] = at 50.0 µM (retest, dose inferred, filed as 5.0)

| Structure (SMILES) | growth inhibition [1, 7] | growth inhibition [1, 8] | growth inhibition ([1]; at 50.0 µM) | growth inhibition [2, 7] | growth inhibition [2, 8] | growth inhibition ([2]; at 50.0 µM) | growth inhibition [3, 7] | growth inhibition [3, 8] | growth inhibition ([3]; at 50.0 µM) | growth inhibition [4, 7] | growth inhibition [4, 8] | growth inhibition ([4]; at 50.0 µM) | growth inhibition [5, 7] | growth inhibition [5, 8] | growth inhibition ([5]; at 50.0 µM) | growth inhibition [6, 7] | growth inhibition [6, 8] | growth inhibition ([6]; at 50.0 µM) |
| --- | --- | --- | --- | --- | --- | --- | --- | --- | --- | --- | --- | --- | --- | --- | --- | --- | --- | --- |
| O=C(N/C(=C\c1ccccc1)C(=O)N1CCN(c2ccccc2)CC1)c1ccccc1 | -9% | 6% | 90.2% (active) | -4% | -2% | 93.2% (active) | -7% | 7% | 95.3% (active) | -12% | 0% | 87.8% (active) | -4% | 10% | 88.3% (active) | 0% | 6% | 91.7% (active) |
| O=c1[nH]c2c([N+](=O)[O-])cc(Cl)cc2nc1/C=C(\O)c1cccc2ccccc12 | 0% | 86% (active) | 77% (active) | 10% | 75% (active) | 62.2% | -10% | 81% (active) | 89.5% (active) | -1% | 87% (active) | 82.4% (active) | -3% | 88% (active) | 71.5% (active) | -7% | 85% (active) | 72.2% (active) |
| C=C1CC(Cn2cc(Br)c(=O)[nH]c2=O)(c2ccc(Br)cc2)OC1=O (configuration not stated) | 14% | 98% (active) | 97.8% (active) | 30% | 98% (active) | 98.7% (active) | 29% | 98% (active) | 97.8% (active) | 19% | 90% (active) | 97.2% (active) | 4% | 97% (active) | 97.2% (active) | 40% | 99% (active) | 98.7% (active) |
| O=C(CC(O)(C(F)(F)F)C(F)(F)Cl)CC(O)(C(F)(F)F)C(F)(F)Cl (configuration not stated) | 94% (active) | 88% (active) | 99.3% (active) | 92% (active) | 99% (active) | 99.4% (active) | 91% (active) | 99% (active) | 99.7% (active) | 89% (active) | 99% (active) | 99% (active) | 86% (active) | 99% (active) | 99.5% (active) | 94% (active) | 99% (active) | 99.4% (active) |
| Oc1c(Cl)cc(Cl)cc1/C=C1\C=Nc2ccccc21 | 1% | -5% | 2.75% | -11% | 5% | 14.9% | -7% | 5% | -14.2% | 13% | 20% | 13.6% | 3% | 23% | 5.2% | -3% | -3% | 4.95% |
| Nc1ccccc1C(=O)/C=C/c1ccccc1 | 19% | 73% (active) | 98.8% (active) | 4% | 57% | 99% (active) | -2% | 70% (active) | 94.6% (active) | -23% | 27% | 80.1% (active) | 11% | 73% (active) | 99.2% (active) | 21% | 84% (active) | 96.8% (active) |
| NC(=O)C(CCc1cccc2ccccc12)c1ccccc1 (configuration not stated) | 6% | 14% | 98.8% (active) | -10% | -6% | 94.5% (active) | -6% | 24% | 36.3% | -5% | -3% | 62.5% | -2% | 12% | 95.8% (active) | -8% | 14% | 98.4% (active) |
| O=Nc1ccc(O)c(/C=N/O)c1 | 19% | 94% (active) | 87.3% (active) | 11% | 96% (active) | 91% (active) | 6% | 90% (active) | 92.1% (active) | 24% | 95% (active) | 83.8% (active) | 1% | 99% (active) | 90% (active) | 1% | 97% (active) | 88.9% (active) |
| Cc1ccc(C(C)(C)C)c(O)c1O | 4% | 98% (active) | 91.2% (active) | -18% | 98% (active) | 91.7% (active) | 1% | 52% | 92.1% (active) | 8% | 98% (active) | 91.8% (active) | -9% | 98% (active) | 91.4% (active) | -25% | 97% (active) | 90.5% (active) |
| CCN(C(C)=O)c1ccc2c(c1)Cc1ccccc1-2 | 3% | 96% (active) | 97.2% (active) | -3% | 97% (active) | 95.2% (active) | 5% | 97% (active) | 96.8% (active) | -2% | 96% (active) | 94.8% (active) | 11% | 96% (active) | 97.4% (active) | -10% | 97% (active) | 96.8% (active) |
| CCCC(/C=N/N=C(N)N)=N\N=C(N)N | -24% | -8% | -24.1% | -11% | 4% | -8.95% | -1% | -30% | -14.3% | 10% | 0% | -33.1% | -12% | -2% | -8.95% | 4% | -1% | -10.6% |
| COc1ccc(C(CC(=O)c2ccccc2)Sc2ccccc2N)cc1 (configuration not stated) | 46% | 52% | -4.15% | 54% | 51% | 26.9% | -13% | 32% | 32.4% | 44% | 20% | -13.3% | 35% | 57% | 49.8% | 36% | 46% | 7.35% |
| C=Cc1cc(N=Nc2ccc([N+](=O)[O-])cc2)ccc1N(C)C | 6% | 12% | 48% | -1% | -2% | 4.2% | 3% | 25% | 4.6% | -2% | -15% | -25.9% | 2% | 6% | 2.55% | -9% | -12% | 47.7% |
| CCC(C)(C[NH-])C[NH-].[Cl][Pt+2][Cl] | 13% | 27% | 28% | 19% | 28% | 45.9% | 18% | 28% | 3.9% | 26% | 34% | 10.4% | 11% | 28% | -14.7% | 25% | 42% | -17.6% |
| CCCCCCCSCc1nc2ccccc2c(C)[n+]1[O-] | 2% | 99% (active) | 96.7% (active) | 3% | 98% (active) | 95.8% (active) | 0% | 98% (active) | 95.8% (active) | -3% | 98% (active) | 94.8% (active) | -2% | 99% (active) | 98% (active) | 3% | 98% (active) | 97.5% (active) |
| O=C(CBr)N1c2ccccc2S(=O)(=O)c2ccc3ccccc3c21 | 36% | 97% (active) | 79.5% (active) | 49% | 98% (active) | 87% (active) | 66% | 98% (active) | 81.2% (active) | 36% | 96% (active) | 64.5% | 79% (active) | 97% (active) | 76.5% (active) | 79% (active) | 97% (active) | 89.8% (active) |
| CC1(c2ccc(F)cc2)OC(=O)c2c1ccc1ccccc21 (configuration not stated) | -7% | 68% | 56.2% | -5% | 78% (active) | 42.8% | 0% | 81% (active) | 56.5% | -15% | 70% (active) | -2.35% | -6% | 88% (active) | 72.6% (active) | -9% | 84% (active) | 29.5% |
| O=S(=O)(O)CC[S][Sn]([S]CCS(=O)(=O)O)([c]1ccccc1)[c]1ccccc1 (tested in a mixture with another compound) | 84% (active) | 98% (active) | 71.9% (active) | 48% | 98% (active) | 83.2% (active) | 92% (active) | 97% (active) | 88.6% (active) | 28% | 94% (active) | 79.8% (active) | 59% | 97% (active) | 86.2% (active) | 94% (active) | 96% (active) | 90.7% (active) |
| O=C(Cc1ccc(C2=NCCN2)cc1[N+](=O)[O-])c1ccc(C2=NCCN2)cc1 | -3% | 73% (active) | 49.2% | -7% | 35% | 89.6% (active) | 0% | 55% | 26.8% | -5% | 16% | 25% | -8% | 71% (active) | 49.3% | -5% | 68% | 68.7% |
